Assay outcomes: PubChem, several laboratories
ANO1 block – TMEM16A chloride channel inhibitors, primary screen, cell-based, HTS | 310,000 tested, 1.2% active | HEK293 TMEM16A/YFP iodide influx fluorescence, ionomycin | AID 588511, 2011 | Anoctamin-1 (Mus musculus), Q8BHY3 | normalized B-score (activity score, 25-100; higher = stronger inhibition) at 10 µM;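 active = ratio plate-corrected score three or more library SD toward inhibition, starting fluorescence score within five deviations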;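 also: score derived from kinetic fluorescence span divided by baseline fluorescence per well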
CRFR2-BP antag – antagonists of CRF-BP/CRF-R2 complex, primary screen, cell-based, HEK293, calcium dye fluorescence, uHTS. CRF-induced calcium fluorescence. inhibition, % at 11.8 µM. 350,000 tested, 0.59% active;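 active = inhibition of the ligand-induced calcium signal above about 50% at the single tested concentration, limit read from the data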
TMEM16A act – TMEM16A chloride channel activators or potentiators, primary screen, cell-based, HTS. Anoctamin-1 (Mus musculus), Q8BHY3. HEK293 TMEM16A/YFP-H148Q/I152L, iodide quench fluorescence; active compounds read low. B-score at 10 µM. 340,000 tested, 0.3% active;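 active = fluorescence-ratio B-score plate-corrected deviation score at least 3 library SD below zero, with starting fluorescence score within 5 deviations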;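 also: channel opened by trigger with iodide after compound preincubation; score built on the fluorescence ratio of max minus min over baseline; more negative score means more quench and so TMEM16A activation or potentiation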
RTF Ca sens act – cardiac RTF calcium sensitivity activators, primary screen, biochemical, IANBD-TnC fluorescence, EC20 calcium; Troponin I, cardiac muscle (Homo sapiens) + Troponin T, cardiac muscle (Homo sapiens) + …; IANBD-labeled TnC RTF fluorescence at EC20 calcium; 0% EC20 calcium, 100% full calcium; activation, % at 7.2 µM; 340,000 tested, 0.24% active; AID 493008, 2010;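 active = activation above the mean over all tested compounds plus 3 SD, cut at about 30% in these data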;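 also: rise in fluorescence read as greater calcium sensitivity of cardiac thin filaments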
RTF Ca sens inh – cardiac RTF calcium sensitivity inhibitors, primary screen, biochemical, IANBD-TnC fluorescence, EC70 calcium | Troponin I, cardiac muscle (Homo sapiens) + Troponin T, cardiac muscle (Homo sapiens) + … | IANBD-labeled cardiac RTF, Ca2+ fluorescence | inhibition, % at 7.15 µM | 340,000 tested, 0.12% active | AID 493244, 2011;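 active = inhibition above the mean inhibition of all tested compounds plus 3 SD, cut at about 17% in these data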;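 also: assay run at fixed EC70 calcium of 1.6 mM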
CRFR2-BP ag – agonists of CRF-BP/CRF-R2 complex, primary screen, cell-based, HEK293, calcium dye fluorescence, uHTS; AID 588473, 2011; CRF-binding protein / CRF receptor 2 complex (human); 350,000 tested, 0.46% active; calcium dye fluorescence (FLIPR); percent of saturating CRF peptide response; activation, % at 13.2 µM;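 active = activation of at least 50%, plus an integration ratio under a set limit after plate pattern correction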
Numbers stand for hits; n = inactive; x = no result given; ! = not confirmed by another sample. Compounds with a hit are over-represented: about 2.4% of the library has one in this group of screens.

SMILES	ANO1 block	CRFR2-BP antag	TMEM16A act	RTF Ca sens act	RTF Ca sens inh	CRFR2-BP ag
COc1cccc(/C=N/NC(=O)c2ccc(N3CCCC3=O)cc2)c1	n	n	n	n	n	n
CC(C)(C)OC(=O)N1CCC[C@H]1c1nnc(SCC(=O)Nc2ccc(Br)cc2)o1	n	n	n	n	n	n
CC1=C(C(=O)NC2CCCc3c2cnn3-c2cccc(C)c2C)OCCO1 (stereo not drawn)	n	n	n	n	n	n
Cc1ccccc1C(=O)Nc1ccccc1C(=O)N1CCC(C)CC1	n	n	n	n	n	n
CC1(C(=O)OCC(=O)NC(=O)c2ccccc2)CC1(Cl)Cl (stereo not drawn)	n	n	n	n	n	n
O=C1N=c2ccccc2=C1c1sc(Nc2ccc(O)cc2)nc1O	x	60	n	n	n	n
CCC(CC)C(=O)Nc1ccc(C)c(O)c1	n	n	-9.6	n	n	n
CSc1nc2ccc(NS(=O)(=O)c3ccc(Br)s3)cc2s1	25	n	n	n	n	n
O=C1CC(N2CCN(c3ccc(F)cc3)CC2)C(=O)N1Cc1cccs1 (stereo not drawn)	n	n	n	n	n	n
O=C(Nc1ncc(S(=O)(=O)c2ccc([N+](=O)[O-])cc2)s1)c1ccc2ccccc2c1	100	n	n	n	n	n
CN(CCc1cnn(C)c1)Cc1cn[nH]c1-c1ccc(-c2ccccc2)cc1	n	n	-5.6	n	n	n
Cc1cc(C)cc(Nc2cc(=O)n(C3CCCCC3)c(=O)[nH]2)c1	n	n	n	n	n	n
CC(C)(C)c1ccc(C(=O)Nc2ccc(Cl)cc2)cc1	n	n	n	n	n	n
CS(=O)(=O)N(Cc1ccccc1)c1ccc(C(=O)N2CCOCC2)cc1	n	n	n	n	n	123
Cc1cc(NC(=O)CSc2nc3c(C)cccc3cc2C#N)no1	n	n	n	n	n	n
O=C(COC(=O)CN1C(=O)c2ccccc2C1=O)Nc1ccccc1C(F)(F)F	x	n	x	x	x	n
COc1ccc(-n2c(CNC(=O)c3cc(OC)c(OC)c(OC)c3)n[nH]c2=S)cc1	n	n	n	n	n	n
Cc1[nH]n(-c2ccccc2)c(=O)c1N=Nc1ccc2c(c1)OCCO2	n	n	n	n	n	n
C=Cc1c(C)c2cc3[nH]c(cc4nc(cc5nc(cc1[nH]2)C(C)=C5CCC(=O)O)C(CCC(=O)O)=C4C)c(C)c3C=C	n	n	n	n	55!	n
COc1ccc(Nc2nc(N3CCOCC3)nc(N3CCOCC3)n2)cc1Cl	n	n	n	n	n	n
COc1cccc(-c2cc(C(=O)NC3CCCC3)c3ccccc3n2)c1	n	n	n	x	x	n
CNC(=O)c1c(NC(=O)c2ccc(S(=O)(=O)N(C)c3ccccc3)cc2)sc2c1CCN(C(C)C)C2	n	n	x	x	x	160
Cn1c(=O)c(C(=O)NNC(=O)c2ccccc2F)c(O)c2ccccc21	n	n	n	n	n	51
Cc1ccccc1C(=O)NCC(=O)NCC1(N2CCOCC2)CCCCC1	n	n	n	n	n	n
Cc1ccc(C(=O)NC(=S)NNC(=O)c2ccccc2O)cc1	n	n	n	n	n	90
SMILES	ANO1 block	CRFR2-BP antag	TMEM16A act	RTF Ca sens act	RTF Ca sens inh	CRFR2-BP ag
O=C(NC(=S)Nc1ccccc1N1CCCC1)c1ccco1	n	n	-6.9	x	x	n
O=C(NC(=S)Nc1ccccc1N1CCCCC1)c1ccco1	n	n	n	n	n	n
Clc1ccc(-c2noc(CSc3nnc(-c4ccncc4)n3-c3ccccc3)n2)cc1	100	n	n	n	n	n
On1c2c(c3c4nonc4ccc31)CCCC2	100	x	x	x	x	x
CNC(=S)c1cc(C(C)(C)C)c(O)c(C(C)(C)C)c1	n	n	n	n	n	n
COc1cc(CC(=O)NCc2ccco2)cc(OC)c1OC	n	n	n	n	n	n
Cc1ccccc1CNC(=O)c1ccccc1N	n	55	n	n	n	n
O/C(=C\c1nc2ccccc2nc1/C=C(\O)c1ccccc1)c1ccccc1	n	84	n	n	n	n
CCOc1ccc(OCCC(=O)OCC(=O)Nc2ccc(C)c(S(=O)(=O)N3CCCCC3)c2)cc1	100	n	n	n	n	n
CCN1CCN(S(=O)(=O)c2ccc(Cl)c(C(=O)N(CCc3ccccc3)Cc3ccccc3)c2)CC1	x	n	n	n	n	n
Nc1ccc(C(=O)NN2C(=O)[C@H](Cl)C2c2ccc(Cl)cc2)cc1 (stereo partly drawn)	x	n	n	n	n	n
Cc1ccc(C(=O)NNC(=S)NC(=O)c2ccc(Cl)cc2Cl)cc1	100	n	n	n	n	156
NC(=O)c1ccc2nc(-c3ccccc3)c(-c3ccccc3)nc2c1	n	52	n	n	n	n
CCc1ccc(-c2nc(CN3CCC(C(=O)N4CCN(c5ccccc5)CC4)CC3)c(C)o2)cc1	n	n	n	n	n	312.7
Cc1nc2ccc(NS(=O)(=O)c3ccc(C)c(C)c3)cc2s1	n	78	n	n	n	n
O=C(NCc1ccco1)c1cccc2c1C(=O)c1ccc(N3CCC(Cc4ccccc4)CC3)cc1S2(=O)=O	x	n	n	117	n	62
CCCOc1ccc(C(=O)N2CCN(c3ccc(NC(=O)CC)cc3Cl)CC2)cc1	n	62	n	n	n	n
CC(C)(C)NC(=O)C(c1ccc(-c2ccccc2)cc1)N(C[C@H]1CC[C@@H]([C@@H]2CC[C@H](CO)O2)O1)C(=O)c1ccccc1F (stereo partly drawn)	x	n	n	n	n	n
Nc1nc2c(s1)CC(c1ccccc1)CC2 (stereo not drawn)	25	n	n	n	n	n
COc1cc(N2C(=O)C=CC2=O)ccc1N1C(=O)C=CC1=O	x	63	n	n	n	n
O=C1c2cccc3c([N+](=O)[O-])ccc(c23)C(=O)N1c1ccccn1	n	60	n	n	n	n
COC(=O)c1c(C)cccc1C1CN=NC12Cc1ccccc1C2=O (stereo not drawn)	x	n	-7.4	n	n	n
COc1ccc(C(O)(C(C)C)C(CN2CCOCC2)c2ccccc2)cc1 (stereo not drawn)	n	n	n	n	n	n
C=C1[C@@H](O)[C@H](Cc2ccccc2)N(Cc2ccccc2Br)S1(=O)=O	x	n	n	n	n	n
COc1ccc(-c2oc3ccc(-c4ccc5c(c4)OCO5)cc3c2-c2ccc(OC)nc2)cc1	n	n	n	n	n	n
SMILES	ANO1 block	CRFR2-BP antag	TMEM16A act	RTF Ca sens act	RTF Ca sens inh	CRFR2-BP ag
O=C(NC(=O)c1ccccc1O)c1ccc(C(F)(F)F)cc1	n	52	n	x	x	55
Cc1ccc(C(=O)OCC(=O)NCc2cccc(Cl)c2)cc1S(=O)(=O)N1CCCCC1	x	n	n	n	n	n
N#C/C(=C/c1ccc(-c2ccc(S(=O)(=O)N3CCOCC3)cc2)o1)C(=O)NC1CC1	x	n	n	n	n	n
O=C(CSCc1ccccc1Br)NNC(=S)NCc1ccco1	n	77	n	n	n	n
CCOC(=O)CSc1nnc(COc2cccc(C)c2)o1	n	n	n	x	x	n
O=C(NC1CC1)c1cccc2c1C(=O)c1ccc(N3CCC(N4CCCCC4)CC3)cc1S2(=O)=O	x	n	x	x	x	n
O=C(Nc1ccc(OC(F)(F)F)cc1)C1CCCN(C(=O)c2ccc(Cl)cc2)C1 (stereo not drawn)	x	n	n	n	n	n
COc1ccc(/C(N)=N/OC(=O)CSc2ccc(C)cc2)cc1	100	n	n	n	n	n
